# Where “and” joins values, the source holds several entries; their conditions need not be identical. Identical values can stand only once. Calls of active or inactive are those of the source. Cut-off read from the data, not from the text of the source, unless noted: active = inhibition above about 80%; inactive = the rest.
# Assays:
# [1] = HDN33 neuroblastoma growth inhibition, cell-based, chromothripsis tumors, cisplatin or BGB combos (AID 1671450); settings: HDN33 neuroblastoma cells, stronger effect = higher value;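 note: cells exposed to compound for four days; 0% = vehicle DMSO and 100% = cell killing by high DMSO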
# [2] = ICB984 medulloblastoma cell growth inhibition, synergistic combos for chromothripsis tumors, cisplatin or BGB combos (AID 1671451; call rule not given here;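 note: cells exposed for 96 hours before readout; 0% = vehicle DMSO and 100% = killing by high DMSO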); settings: ICB984 medulloblastoma cells, drug combinations, stronger effect = higher value
# [3] = LFS_MB_1R medulloblastoma cell growth inhibition, synergistic combos for chromothripsis tumors, cisplatin or BGB combos (AID 1671452); settings: LFS_MB_1R medulloblastoma cells, stronger effect = higher value;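 note: cells exposed for 96 hours before readout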
# [4] = HTB85 osteosarcoma cell growth inhibition, synergistic combos for chromothripsis tumors, BGB or cisplatin IC20 combos (AID 1671453); settings: HTB85 osteosarcoma cells, drug combinations, stronger effect = higher value;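 note: cells exposed for 96 hours before readout; 0% = vehicle DMSO and 100% = high DMSO killing control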
# [5] = CRL2098 osteosarcoma cell growth inhibition, synergistic combos for chromothripsis tumors, BGB or cisplatin IC20 combos (AID 1671454); settings: CRL2098 osteosarcoma cells, drug combinations, stronger effect = higher value;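 note: cells exposed for 96 h before readout; 0% = vehicle DMSO and 100% = killing by high DMSO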
# [6] = HD-MB03 medulloblastoma cell growth inhibition, synergistic combos for chromothripsis tumors, BGB or cisplatin IC20 combos (AID 1671455; in the data active = inhibition above about 83%;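 note: 0% = vehicle DMSO and 100% = high DMSO as cytotoxic control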); settings: HD-MB03 medulloblastoma cells, stronger effect = higher value
# [7] = UWB1.289 ovarian carcinoma cell growth inhibition, synergistic combos for chromothripsis tumors, BGB or cisplatin combos (AID 1671456); settings: UWB1.289 ovarian carcinoma cells, stronger effect = higher value;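 note: cells exposed to compound for four days; 0% = vehicle DMSO and 100% = killing by high DMSO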
# [8] = LFS_MB_2R medulloblastoma cell growth inhibition, synergistic combos for chromothripsis tumors, cisplatin combos (AID 1671457); settings: LFS_MB_2R medulloblastoma cells, stronger effect = higher value;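 note: cells exposed to compound for four days before readout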
# [9] = MDA-MB-436 breast carcinoma cell growth inhibition, synergistic combos for chromothripsis tumors, BGB or cisplatin combos (AID 1671458; call rule not given here;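 note: cells exposed for 96 hours; 0% = vehicle DMSO and 100% = killing by high DMSO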); settings: MDA-MB-436 breast carcinoma growth inhibition, drug combinations, stronger effect = higher value
# [10] = UWB1.289_BRCA1 ovarian cancer growth, cell-based, BGB or cisplatin combinations (AID 1671459); settings: UWB1.289 BRCA1 ovarian carcinoma, drug combinations, stronger effect = higher value
# [11] = human astrocyte viability loss, single and combined drugs, cytotoxicity control for chromothriptic childhood tumor combination screen, cell-based, BGB or cisplatin IC20 combos (AID 1671460); settings: Human astrocytes, drug combinations, stronger effect = higher value;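 note: cells exposed to compounds for 96 hours before viability readout; 0% = vehicle and 100% = killing control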
# [12] = growth inhibition of BT084 medulloblastoma cells, cell-based, ICGC_MB145, cisplatin and BGB IC40 combos (AID 1671461); settings: drug combinations, stronger effect = higher value;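 note: cells exposed to drugs for 96 hours; 0% = vehicle DMSO and 100% = high DMSO full killing control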
# [13] = growth inhibition of RCMB18 medulloblastoma cells, cell-based, cisplatin and BGB IC40 combos (AID 1671462); settings: stronger effect = higher value;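 note: cells exposed to compound for four days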
# [14] = growth inhibition of CRL1545 osteosarcoma cells, cell-based, cisplatin and BGB IC20 combos (AID 1671464); settings: stronger effect = higher value;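 note: cells exposed to compound for 96 hours before readout; 0% = vehicle DMSO and 100% = high DMSO killing control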
# [15] = measured here: with cisplatin IC20 combination, at 0.5 µM
# [16] = measured here: combination with cisplatin, at 0.5 µM
# [17] = measured here: combination with cisplatin, at 5 µM
compound,measurement,setting,value
NC(=O)c1ccc(I)c([N+](=O)[O-])c1,inhibition,[1]; [15],8.47% and -16.9%
same,inhibition,"[1]; single agent, at 5 µM",-4.01% and -42.6%
same,inhibition,"[2]; BGB IC20 combo, at 0.005 µM",6.79% and -19.8%
same,inhibition,"[2]; BGB IC40 combo, at 0.005 µM",-8.71% and -63.3%
same,inhibition,"[2]; BGB IC40 combo, at 0.05 µM",6.96% and -25.8%
same,inhibition,[2]; at 0.5 µM,-18.4% (inactive) and -40.8% (inactive)
same,inhibition,"[2]; cisplatin combo, at 0.05 µM",4.36% and -30.8%
same,inhibition,"[2]; cisplatin combo, at 0.5 µM",-11.9% and -53.2%
same,inhibition,"[2]; cisplatin combo, at 5 µM",-10.4% and -25.8%
same,inhibition,"[2]; measured here: 5 uM single agent, at 5 µM",-7.67% and -25%
same,inhibition,[3]; at 0.5 µM,-3.89% (inactive) and -33.7% (inactive)
same,inhibition,"[3]; measured here: combination with BGB IC40, at 0.05 µM",-3.85% and -20%
same,inhibition,[3]; [16],-8.55% and -54.4%
same,inhibition,[3]; [17],14.7% and -8.48%
same,inhibition,[4]; at 0.5 µM,9.09% (inactive) and -11.2% (inactive)
same,inhibition,"[4]; measured here: with BGB IC20, at 0.5 µM",18.2% and -8.85%
same,inhibition,"[4]; measured here: with BGB IC20, at 5 µM",-13% and -0.795%
same,inhibition,"[4]; measured here: with cisplatin IC20, at 0.5 µM",-4.67% and -22.1%
same,inhibition,"[4]; measured here: with cisplatin IC20, at 5 µM",-22.8% and -21.8%
same,inhibition,"[4]; single agent, at 5 µM",-0.511% and -17.6%
same,inhibition,[5]; at 0.5 µM,-9.77% (inactive) and -68.7% (inactive)
same,inhibition,"[5]; measured here: combination with BGB at IC20, at 0.5 µM",4.55% and -23.6%
same,inhibition,"[5]; measured here: combination with cisplatin at IC20, at 0.5 µM",-0.612% and -98.1%
same,inhibition,[6]; at 0.5 µM,2.12% (inactive) and -9.81% (inactive)
same,inhibition,"[6]; measured here: combo with BGB at IC20, at 0.5 µM",8.1% and -18.5%
same,inhibition,"[6]; measured here: combo with cisplatin at IC20, at 0.5 µM",1.77% and -5.96%
same,inhibition,[7]; at 0.5 µM,4.39% (inactive) and -12.6% (inactive)
same,inhibition,"[7]; measured here: inhibition with BGB combination, at 0.05 µM",-4.87% and -28.1%
same,inhibition,"[7]; measured here: inhibition with cisplatin combination, at 0.05 µM",4.41% and -26.6%
same,inhibition,[8]; at 0.5 µM,-3.62% (inactive) and -27.7% (inactive)
same,inhibition,[8]; [16],4.37% and -27.4%
same,inhibition,[8]; [17],-55.7% and -23.8%
same,inhibition,[9]; at 0.5 µM,-14.6% (inactive) and -27.1% (inactive)
same,inhibition,"[9]; measured here: BGB combination, at 0.5 µM",-12.7% and -19.7%
same,inhibition,"[9]; measured here: BGB combination, at 5 µM",6.5% and -14.3%
same,inhibition,"[9]; measured here: cisplatin combination, at 0.5 µM",-24.5% and -37.3%
same,inhibition,"[9]; measured here: cisplatin combination, at 5 µM",-16.7% and -24%
same,inhibition,"[10]; BGB combination, concentration series, at 5 µM",8.62% and -14.6%
same,inhibition,[10]; at 0.5 µM,3.67% (inactive) and -21.5% (inactive)
same,inhibition,"[10]; cisplatin combination, concentration series, at 5 µM",11.7% and -8.59%
same,inhibition,[11]; at 0.5 µM,13.4% (inactive) and -16.5% (inactive)
same,inhibition,"[11]; measured here: combo with BGB IC20, at 0.5 µM",12.4% and -9.72%
same,inhibition,"[11]; measured here: combo with cisplatin IC20, at 0.5 µM",18.2% and -4.93%
same,inhibition,[12]; at 0.5 µM,-19.3% (inactive) and -16.2% (inactive)
same,inhibition,"[12]; cisplatin combination, at 0.5 µM",8.84% and -1.53%
same,inhibition,"[12]; cisplatin combination, at 5 µM",4.99% and 0.215%
same,inhibition,"[12]; measured here: BGB IC40 combination 0.05 uM, at 0.05 µM",25.4% and -22.5%
same,inhibition,"[12]; single agent, at 5 µM",-9.27% and -35.4%
same,inhibition,[13]; at 0.5 µM,2.19% (inactive) and -9.96% (inactive)
same,inhibition,"[13]; cisplatin combo, at 5 µM",15.5% and 33.9%
same,inhibition,"[13]; measured here: BGB IC40 combination, at 0.05 µM",-12.1% and -17.3%
same,inhibition,[13]; [16],21.4% and 23.8%
same,inhibition,"[13]; single agent, at 5 µM",-9.55% and -39.2%
same,inhibition,[14]; at 0.5 µM,3.31% (inactive) and -13.9% (inactive)
same,inhibition,"[14]; measured here: with BGB IC20 combination, at 0.5 µM",-14.5% and -22.9%
same,inhibition,[14]; [15],10.2% and -9.34%
same,inhibition,"[14]; single agent, at 0.05 µM",-40.1% and -19.9%
same,inhibition,"[14]; single agent, at 5 µM",-12.7% and -3.93%
